Assay results published in PubChem BioAssay (NCI).
“And” between values parts separate entries of the source, which are not always exact repeats. Equal entries are not always repeated. About 83,000 compounds went through this panel and 20% of them were active in at least one assay; those are over-represented in the sample as a whole.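 Interpretation: 100, growth as untreated; towards 0, rising growth inhibition; 0, no net growth; 0 to -100, cell death. Compounds scoring below 10 were considered active.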 A number with no mark means an inactive call. The source made the active and inactive calls. *1 amine or outer side, *2 acyl side, *3 side chain or, on linkers, in order; H or OH if unused. Where a SMILES comes first, the peptide text is derived from it. Bridges are numbered along the chain shown (N, C = ends). Roman numbers before positions name the chains, in order. [ ]: non-standard residue; d: D form. Actinocin(1to9) = Cc1c2oc3c(C)ccc(C(=O)[*:2])c3nc-2c(C(=O)[*:1])c(N)c1=O; NMeV = CN[CH](C(=O)O)C(C)C; Sar = CNCC(=O)O

The molecules below were run on SR leukemia (assay: NCI-60 one-dose screen, 48 h (100 = growth as untreated, 0 = no growth, -100 = all killed)). Conditions: 10 µM unless noted.
Method: Growth inhibition of the SR human tumor cell line is measured as a screen for anti-cancer activity. Cells are grown in 96 well plates and exposed to the test compound for 48 hours. Compounds are tested at a single concentration, which is 10^-5 M for most compounds. The reported endpoint is percent growth (GI% or GIPRCNT), where numbers from 0 - 100% represent growth inhibition, and numbers from -100% - 0 represent cell death. For example, a value of 40 represents 60% growth inhibition. A value of 0 means no net growth occurred over the course of the experiment. A value of -40 indicates 40% of cells at the beginning of the experiment died by the end of the experiment. A value of -100 means all cells are dead at the end of the experiment.
NCI-60 Human Tumor Cell Lines Screen was performed using the standard one-dose NCI protocol, which is described in more detail at https://dtp.cancer.gov/discovery_development/nci-60/default.htm.
Compounds with GIPRCNT values below 10 were considered active. Activity score was based on GIPRCNT using the following formula: […]
Score is 0 for GIPRCNT values of 100 or above, 50 for GIPRCNT values of 0, and 100 for GIPRCNT values of -100.

Question: Which growth does the source give for `N#CC(I)CS(=O)(=O)c1ccccc1` (stereo not given) here?
Answer: 109%

Question: `O=C(Cc1ccccc1)C(F)(F)F` was tested. Which growth did it give?
Answer: 94.7%

Question: `CCNc1nnnn1CC` was tested. Which growth did it give?
Answer: 108%

Question: For `O=C1Nc2ccc(Br)cc2C1=O`, which growth is on record?
Answer: 81.9%

Question: How did the growth turn out when `CCCCCCCCCCCCNCCCc1ccccc1` was run?
Answer: -34.3% (active)

Question: Which growth does the source give for `O=C1c2ccccc2Cc2cccc(Cl)c21` here?
Answer: 64.1%

Question: Which growth does the source give for `COc1cc2c(c(OC)c1OC)-c1ccc(NCc3ccccc3)c(=O)cc1[C@@H](NC(C)=O)CC2` here?
Answer: 2.36% (active)

Question: How did the growth turn out when `CCN(CC)CC(O)c1cc(-c2ccc(Cl)cc2)nc2cc(Cl)ccc12` (stereo not given) was run?
Answer: -12.3% (active)

Question: `O=C(c1ccccc1)C(O)C(Br)(CBr)c1ccccc1` (stereo not given) was tested. Which growth did it give?
Answer: 59.3%

Question: `OC(c1cc(C23CC4CC(CC(C4)C2)C3)nc2c(Cl)cc(Cl)cc12)C1CCCCN1` (stereo not given) was tested. Which growth did it give?
Answer: -60.1% (active)

Question: With `CC1(O)CCCCCC1` as the molecule, how does the growth read?
Answer: 92.5%

Question: `O=C(Nc1ccc(Cl)c(Cl)c1)OCc1ccco1` was tested. Which growth did it give?
Answer: 25.7%

Question: With `CC(=O)OC1CC2CCC1(C)C2(C)C` (stereo not given) as the molecule, how does the growth read?
Answer: 97.6%

Question: For `CCOC(=O)C1=NN(c2ccccc2)C(=O)/C1=C\N1C(=O)/C(=C/c2cccc(O)c2)SC1=S`, which growth is on record?
Answer: 83.3%

Question: With `Cc1cc(C(=C2C=CC(=Nc3ccccc3)C=C2)c2ccc(Nc3ccccc3)cc2)ccc1N` as the molecule, how does the growth read?
Answer: 9.34% (active)

Question: For `N#CC1c2ccccc2C=CN1C(=O)CCCl` (stereo not given), which growth is on record?
Answer: 5.98% (active)

Question: For `CN=C(N)N/N=C(\c1ccccc1)c1ccc(Br)cc1`, which growth is on record?
Answer: -15.2% (active)

Question: `CCOC(=O)NC(/C=C/c1ccccc1)NC(=O)OCC` was tested. Which growth did it give?
Answer: 103%

Question: How did the growth turn out when `CC1(C)OCC(COC(c2ccccc2)(c2ccccc2)c2ccccc2)O1` (stereo not given) was run?
Answer: 93.6%

Question: For `CCC(C)C1NC(=O)C(NC(=O)c2c3nc4c(C(=O)NC5C(=O)NC(C(C)CC)C(=O)N6CCCC6C(=O)N(C)CC(=O)N(C)C(C(C)C)C(=O)OC5C)ccc(C)c4oc-3c(C)c(=O)c2N)C(C)OC(=O)C(C(C)C)N(C)C(=O)CN(C)C(=O)C2CCCN2C1=O` (stereo not given) (I: TIP[Sar][NMeV] / II: TIP[Sar][NMeV]; ester I:1-I:C, II:1-II:C; linker I:N-II:N via Actinocin(1to9); configuration not given here), which growth is on record?
Answer: 5.31% (active)

Question: For `CCOc1ccc(C(C[N+](=O)[O-])Sc2ccccc2N)cc1` (stereo not given), which growth is on record?
Answer: 4.9% (active)

Question: `O=C(CCl)N1c2ccccc2Sc2c1ccc1ccccc21` was tested. Which growth did it give?
Answer: 12.9%

Question: For `CCCCCCC1N=C(N)N=C(N)N1c1cccc(Cl)c1` (stereo not given), which growth is on record?
Answer: 31.5%

Question: `CCC[CH2][Sn]1([CH2]CCC)[O]C2C(CO)OC(n3ccc(N)nc3=O)C2[O]1` (stereo not given) was tested. Which growth did it give?
Answer: -30.5% (active)

Question: `CC(/C=N/NC(N)=S)Cc1ccc(C(C)C)cc1` (stereo not given) was tested. Which growth did it give?
Answer: 135%

Question: Which growth does the source give for `CCN(CC)CC(O)CNc1ccc(NCC2CO2)c2c1C(=O)c1ccccc1C2=O` (stereo not given) here?
Answer: -4.42% (active)

Question: With `COc1ccc(C(Cn2ccnc2)Sc2ccc(Cl)c(Cl)c2)cc1` (stereo not given) as the molecule, how does the growth read?
Answer: 97.4%

Question: Which growth does the source give for `NC(=Nc1nc(-c2ccccn2)cc2ccccc12)c1ccccn1` here?
Answer: 6.67% (active)

Question: How did the growth turn out when `O=C1c2ccccc2C(=O)c2c(O)c(Cl)cc(O)c21` was run?
Answer: 62%

Question: Which growth does the source give for `COc1cc([C@@H]2c3cc4c(cc3[C@H](OC3OC5COC(c6ccccc6)OC5C(O)C3O)[C@H]3COC(=O)[C@H]23)OCO4)cc(OC)c1OC` (stereo not given in full) here?
Answer: -25.4% (active)

Question: Which growth does the source give for `O=C1/C(=C/c2ccccc2)CCC/C1=C\c1ccccc1` here?
Answer: 67.4%

Question: `CC(O)C(O)C(O)C(O)C(O)C(=O)NNc1ccccc1` (stereo not given) was tested. Which growth did it give?
Answer: 49.7%

Question: Which growth does the source give for `CCN(CC)CCNc1ccc([N+](=O)[O-])c2sc3ccccc3c(=O)c12` here?
Answer: 11.1%

Question: For `CC[n+]1ccc(Nc2ccc(NC(=O)c3ccc(Nc4cc[n+](CC)c5ccc([N+](=O)[O-])cc45)cc3)cc2)cc1`, which growth is on record?
Answer: 75.7%

Question: How did the growth turn out when `COC(=O)[C@]1(C)CCC[C@]2(C)c3ccc(C(C)C)cc3C(=O)[C@@H](Br)[C@@H]12` was run?
Answer: 65.6%

Question: How did the growth turn out when `N=C1C=C(N)C(=O)c2ccccc21` was run?
Answer: 1.77% (active)

Question: With `OC(c1cc(-c2ccc(C(F)(F)F)cc2)nc(C(F)(F)F)c1)C1CCCCN1` (stereo not given) as the molecule, how does the growth read?
Answer: -37.6% (active) and -57.5% (active) and -38.9% (active)

Question: `Nc1nc(N)c2cc(Sc3cccc(C(F)(F)F)c3)ccc2n1` was tested. Which growth did it give?
Answer: -27.1% (active)

Question: How did the growth turn out when `Oc1cc(Cl)ccc1Cc1ccc(Cl)cc1O` was run?
Answer: 59.1%

Question: With `CC(C)=C1C=C2CC[C@@H]3[C@](C)(CCC[C@@]3(C)C(=O)O)[C@H]2CC1` as the molecule, how does the growth read?
Answer: 99%
